# Screens from PubChem.
# The list is not random: actives were taken first. Their share in the collection is about 6%.
# D1 potentiator – human D1 dopamine receptor positive modulation. HEK293 TREx D1 cells, calcium flux, dopamine EC20 potentiation. 360,000 tested, 0.036% active. potentiation, % at 10 µM. AID 504651; in the data active means potentiation above about 30%; further: 0% is about no effect
# Target sequence (P21728 whole entry, looked up): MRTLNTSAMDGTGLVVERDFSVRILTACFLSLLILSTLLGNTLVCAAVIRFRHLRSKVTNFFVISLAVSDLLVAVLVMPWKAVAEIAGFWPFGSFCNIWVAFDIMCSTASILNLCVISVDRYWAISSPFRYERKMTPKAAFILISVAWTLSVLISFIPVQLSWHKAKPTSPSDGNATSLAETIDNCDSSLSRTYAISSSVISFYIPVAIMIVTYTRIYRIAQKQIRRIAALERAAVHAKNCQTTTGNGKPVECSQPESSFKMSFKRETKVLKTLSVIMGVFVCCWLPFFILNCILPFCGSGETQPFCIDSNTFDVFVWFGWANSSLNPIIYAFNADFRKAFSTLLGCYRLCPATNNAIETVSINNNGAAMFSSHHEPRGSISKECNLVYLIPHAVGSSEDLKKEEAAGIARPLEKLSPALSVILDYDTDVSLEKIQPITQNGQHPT
# D1 antagonist – human D1 dopamine receptor antagonism; 360,000 tested, 3.2% active; HEK293 TREx D1 cells, calcium flux, dopamine EC80; stronger effect = lower value; P21728; activity change, negative = inhibition, % at 10 µM; in the data active means activity change below about -30%; further: on the % scale 0 is the no-effect control and ±100 the full control effect
#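 Allosteric or orthosteric antagonism assessed as attenuation of the calcium response to EC80 dopamine, added 180 s after compound, in induced HEK293 Trex D1 cells loaded with no-wash calcium dye.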
# D3 antag – D3 dopamine receptor (human) antagonism | P35462 | D3R cells, DiscoveRx beta-arrestin luminescence, antagonist mode; stronger effect = lower value | max response, negative = inhibition, % | 360,000 tested, 2.5% active; in the data active means max response below about -50%; inconclusive means no clear call, values can overlap the other calls; further: on the % scale 0 is the no-effect control and ±100 the full control effect
#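 Cells expressing the human receptor were seeded at 1500 cells/well, incubated overnight at 37 degrees C in 5% CO2, then exposed to library compounds with dopamine controls for 90 minutes at 37 degrees C before luminescent detection.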
# D1 ag – activates the human D1 dopamine receptor | P21728 | 360,000 tested, 1% active | AID 504660 | HEK293 T-REx D1 cells, calcium flux, agonist mode | activation, % at 2 µM; in the data active means activation above about 30%; further: 0% is about no effect
#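 Tetracycline-induced HEK293 TREx D1 cells, force-coupled to calcium signalling, were dye-loaded with a no-wash calcium kit. Compound was pin-added after a 10 s baseline. Fluorescence was read kinetically at 1 cycle/s for 180 s, with calcium rises flagged as agonism.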
# BCR signal inh – chronic active BCR signaling inhibition | 340,000 tested, 0.05% active | Potency, µM (titrated, usually from 46.1 µM), for the others: at the top dose activity change, negative = inhibition, most hits filed as inhibitors | ABC-DLBCL IkBa-CBG/CBR reporter, luminescence ratio, 4 h; active means well fitted inhibition curve with a large enough effect in the signal ratio, with a control signal flat, not every such curve was filed as active; inconclusive means small, poorly fitted or top-dose-only effect, or effect the other way, or a change in a side signal; the % refers to the signal ratio;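 further: potency means the concentration at half of the fitted maximal effect; plate controls were basal doxycycline-induced cells for no effect and cells given 10 µM MG132 for full effect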
#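 Doxycycline induced both beetle luciferases in TMD8 lymphoma cells; IKK-driven degradation limits the IkappaBalpha-fused green signal, while red luminescence normalises for cell number and nonspecific effects. Compounds tested up to 46 uM, 4 hrs.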
# DRD3 agonist – activates the human D3 dopamine receptor; P35462; D3R DiscoveRx beta-arrestin cells, luminescence, 90 min; max activation, %; 410,000 tested, 0.58% active; in the data active means max activation above about 30%; further: 0% is about no effect
#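 Cells at 1500/well, incubated overnight, then treated with pinned compounds (dopamine as control) for 90 min at 37 degrees C. DiscoveRx reagent added for 30 - 60 minutes at room temperature; luminescence read.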
# * marks the source's active call; other numbers are inactive results; ? = inconclusive; nt = not tested or not shown; ! = a repeat was not active.
SMILES,D1 potentiator,D1 antagonist,D3 antag,D1 ag,BCR signal inh,DRD3 agonist
NC(=O)c1ncn([C@@H]2O[C@H](CNCc3c(OCc4ccccc4F)ccc4ccccc34)[C@@H](O)[C@H]2O)n1,nt,nt,-10,nt,nt,2
CC(=O)Nc1nc(C)nc(-c2ccccc2OC(C)=O)n1,-2,0,18,2,4%,31*
c1ccc(-c2ccccc2OCCOCCN2CCc3ccccc3C2)cc1,-21,0,-93*,2,?,-25
CC(C)CNc1nc(Oc2ccc(=O)n(C)n2)nc(N2CCOCC2)n1,-12,-43*,-23,3,-6%,3
Cc1ccccc1NC(=O)CCN1CCN(Cc2ccccc2)CC1,4,4,-11,-1,?,-5
NCC(c1ccc(Cl)cc1Cl)c1c[nH]c2ccccc12 (configuration not stated),-3,-11,-2,41*,?,4
Cc1cccc(C2NC(=O)c3c(sc4c3CCN(C)C4)N2)c1O (configuration not stated),0,21,nt,11,nt,-2
CCCCCCCCCCCCCCCC(=O)OC[C@@H](NC(=O)C(Cl)Cl)[C@H](O)c1ccc([N+](=O)[O-])cc1,nt,nt,nt,nt,nt,-3
CC(C(=O)NC(C)(C)C)n1c(C(c2ccccc2)c2ccccc2)nc2ccccc21 (configuration not stated),nt,nt,0,nt,nt,-16
CC(=O)N1N=C(c2ccc(C)cc2)CC1c1ccco1 (configuration not stated),-1,nt,5,-3,?,18
COc1ccc(Br)cc1C(=O)Nc1ccc2oc(-c3cccnc3)nc2c1,0,18,nt,1,nt,24
CC1=NN(c2ccccc2)C(=O)/C1=C\C=C1\N(C)c2ccccc2C1(C)C,-3,-32*,-23,44*,?,-4
Cc1ccc(S(=O)(=O)N2CCCCC2)cc1NC(=O)Cn1ccsc1=N,-8,-39*,-15,3,?,-4
Cc1cc(C)cc(NC(=O)c2nnn(Cc3cc(C)ccc3C)c2N)c1,0,-44*,?,10,?,-9
COc1cc(/C=C/C(=O)NC(=O)c2ccccc2O)ccc1O,-11,3,-4,-1,-2%,-6
Cc1ccccc1C(=O)NC(=S)Nc1ccc(S(=O)(=O)N2CCOCC2)cc1,-4,-3,-54*,6,?,-13
CCc1nnc(NC(=O)c2nc(S(=O)(=O)Cc3cccc(C)c3)ncc2Cl)s1,2,10,-70*,9,?,-24
Cc1ccc(F)c(S(=O)(=O)NC(=O)C2(C)CCN2C(=O)Cc2cccc3ccccc23)c1 (configuration not stated),nt,nt,-2,nt,nt,-1
CCOC(=O)c1ccc(NC(=O)Nc2cc3c(cc2N2CCCC2)n(C)c(=O)n3C)cc1,-5,-32*,nt,2,nt,5
Cc1ccc(CCNC(=O)CN(c2ccc(C)cc2)S(=O)(=O)c2c(C)noc2C)cc1,0,-1,11,1,0%,7
COc1ccccc1S(=O)(=O)Cc1ccc(C(=O)NCc2ccc(C)cc2)o1,-11,-23,-7,1,-10%,1
COc1cccc(-c2ccc3c(c2)O[C@@H](CN(C)C(=O)C2CCOCC2)[C@H](C)CN([C@H](C)CO)S3(=O)=O)c1,nt,nt,6,nt,nt,4
CCn1nc(C)cc1-c1nnc(Sc2ncc([N+](=O)[O-])s2)n1C,0,-1,-117*,0,?,-25
O=C(CN1CCN(c2ccccc2F)CC1)N1CCc2ccccc21,-2,5,-54*,2,-9%,-12
CC(=O)c1ccc(OCC(=O)c2cc(C)n(-c3ccc4c(c3)OCO4)c2C)cc1,-5,-44*,17,12,-10%,-3
SMILES,D1 potentiator,D1 antagonist,D3 antag,D1 ag,BCR signal inh,DRD3 agonist
O=C1CCCN1CCCNC(=S)Nc1ccccc1,-3,-38*,6,5,0%,13
Cc1ccc(-c2nn(C)c(=O)c3ccccc23)cc1S(=O)(=O)NCCN1CCOCC1,0,20,-53*,-3,-17%,-5
Cc1cccc(Cn2ncc3c4sc(C)cc4n(C)c3c2=O)c1,4,9,nt,3,nt,nt
COc1cc(C(=O)N/N=C/c2cc([N+](=O)[O-])cs2)cc(OC)c1OC,2,-11,-50*,0,?,-18
COc1cccc(Oc2cn[nH]c2-c2ccc(OC)cc2O)c1,-9,-4,-27,3,-10%,-1
OC(CN1CCCCC1)c1cc(-c2ccccc2)on1 (configuration not stated),nt,nt,nt,nt,nt,-3
C#CCOCCOCCOCCNc1nc(N2CCN(C(=O)CCCCCCCCCCNC(=O)[C@H]([C@@H](C)CC)n3cc(CCCCN=C(N)N)nn3)CC2)nc(N2CCN(C(=O)CCCCCCCCCCNC(=O)[C@H](CCCCN)n3cc(C)nn3)CC2)n1,-2,31,?,3,?,-20
COc1ccc(NC(=O)CC(C)n2nc(C)cc2C)cc1Cl (configuration not stated),-4,-8,nt,2,nt,3
NC(=O)CSc1nc2ccc(NC(=O)COc3ccccc3)cc2s1,-1,0,nt,7,nt,7
CCc1cccc(C)c1Nc1c(-c2ccc(N3CCOCC3)cc2)nc2ncccn12,-1,11,nt,32*,nt,2
Cc1ccccc1-c1cc(C(=O)Nc2sc(C(=O)OC(C)C)c(C)c2C#N)c2ccccc2n1,-1,-11,-68*,16,?,9
COC(=O)[C@H]1[C@H]2C[C@H]3c4[nH]c5ccccc5c4CCN3C[C@H]2CC[C@@H]1O,0,1,-132*,0,-11%,-94
Cc1ccc(NC(=O)CCCn2c(=O)c3cccn3c3ccccc32)cc1C,-2,-4,nt,2,nt,9
Cc1cc(C)n(CCCNCC(O)c2ccccc2)n1 (configuration not stated),-2,10,-64*!,0,0%,-27
CC(=O)Nc1ccc2c(c1)nc(CCN1CCC(C)CC1)n2C,0,4,?,3,-8%,-42
CC1(c2ccccc2Cl)NC(=O)N(CC(=O)Nc2ccc3c(c2)OCO3)C1=O (configuration not stated),0,4,-71*,1,-7%,2
Cc1cccc(C(=O)Nc2cccc(C(=O)N/N=C/c3cccc(C)n3)c2)c1,-3,-14,0,0,?,-2
COc1cccc(N2CCN(C(=O)c3cc(C)oc3C)CC2)c1,-1,-43*,-13,1,-2%,-8
Cc1nn2c(C)c(C(=O)N3CCN(c4ccccc4)CC3)cnc2c1-c1ccccc1,0,-3,nt,1,nt,3
Cc1ccc(NC(=S)NC2CCN(Cc3ccccc3)CC2)cc1,-5,-64*,-61*,17,0%,-27
CCCOc1ccc(NC(=O)CC2C(=O)N(c3ccc(F)cc3)C(=O)N2CC(C)C)cc1 (configuration not stated),-2,24,nt,-1,nt,62*
